# The full ranking holds about 1,100 sequences; the median of “relative enrichment” is about 0.38, and the highest 2% start at about 0.66. This excerpt belongs to a sample that is enriched for the highest values.
# Biological target: T1, FOXC2 DBD WT (UniProt Q99958 72-172)
# T1 sequence: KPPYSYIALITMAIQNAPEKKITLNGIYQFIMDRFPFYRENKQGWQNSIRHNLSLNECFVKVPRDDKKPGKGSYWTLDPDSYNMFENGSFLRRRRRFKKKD
# Assay: SELEX-seq (GST pull-down, four rounds, 16-nt random library); pH 7.0; 20 mM HEPES, 140 mM KCl, 0.05 mM TCEP-HCl, pH 7.0, room temperature, 30 min; 2.5 uM GST-FOXC2 DBD, 0.25 uM DNA library; high values mean tight binding
# Settings: protein: recombinant; tags: N-terminal GST (pGEX-6P-2); dsDNA, one strand shown
# In short: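 GST-tagged FOXC2 DNA-binding domain (E. coli-expressed, glutathione-purified) was incubated with a DNA library carrying a 16 bp randomized region, at 0.25 μM DNA and 2.5 μM protein, for 30 min at RT in 20 mM HEPES, 140 mM KCl, 0.05 mM TCEP–HCl, pH 7. Complexes were captured on glutathione Sepharose beads, washed, heat-eluted and PCR-amplified over four rounds. Initial and selected libraries were Illumina MiniSeq sequenced. Relative enrichment came from the Bioconductor SELEX R package.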
row,Sequence,binding signal
1,CCTCTA,0.483 relative enrichment
2,AAAGAT,0.356 relative enrichment
3,ATCTAG,0.559 relative enrichment
4,CTTAAC,0.232 relative enrichment
5,TCTCTA,0.45 relative enrichment
6,AAAGCA,0.341 relative enrichment
7,ACATTA,0.277 relative enrichment
8,TATAAA,0.283 relative enrichment
9,ACGAAA,0.388 relative enrichment
10,ATTAGG,0.356 relative enrichment
11,AAACCG,0.336 relative enrichment
12,ACTTCT,0.502 relative enrichment
13,ACACGT,0.335 relative enrichment
14,ACTAAT,0.328 relative enrichment
15,CACGTA,0.469 relative enrichment
16,CATACG,0.448 relative enrichment
17,TCTTTC,0.55 relative enrichment
18,TACGTA,0.539 relative enrichment
19,TACCCT,0.504 relative enrichment
20,ATAAGG,0.316 relative enrichment
21,AACCAC,0.351 relative enrichment
22,ATCTTG,0.318 relative enrichment
23,CAATTC,0.306 relative enrichment
24,GCTACA,0.348 relative enrichment
25,CAATGC,0.376 relative enrichment

row,Sequence,binding signal
1,CCCTGT,0.366 relative enrichment
2,CACCTC,0.731 relative enrichment
3,CATAAC,0.226 relative enrichment
4,CTTAAG,0.341 relative enrichment
5,AAATTC,0.343 relative enrichment
6,CCGTTG,0.343 relative enrichment
7,AACTAC,0.312 relative enrichment
8,ACTTCA,0.453 relative enrichment
9,TATGAA,0.387 relative enrichment
10,ACTTCC,0.677 relative enrichment
11,CAAATG,0.327 relative enrichment
12,CCTTCT,0.774 relative enrichment
13,ATATTA,0.266 relative enrichment
14,GAAACA,0.347 relative enrichment
15,AATAAG,0.686 relative enrichment
16,AAGCTA,0.297 relative enrichment
17,AATACT,0.328 relative enrichment
18,AATGAT,0.314 relative enrichment
19,AACAGG,0.325 relative enrichment
20,GCCAAT,0.341 relative enrichment
21,CAATGG,0.433 relative enrichment
22,CACTGC,0.574 relative enrichment
23,AATTCC,0.366 relative enrichment
24,AGCCTA,0.371 relative enrichment
25,TGTCAA,0.457 relative enrichment

row,Sequence,binding signal
1,ATAGCA,0.284 relative enrichment
2,CATGCA,0.513 relative enrichment
3,GACACA,0.296 relative enrichment
4,CTCTTT,0.469 relative enrichment
5,CATAAG,0.406 relative enrichment
6,AAACGA,0.433 relative enrichment
7,TCATTC,0.646 relative enrichment
8,TTACAA,0.36 relative enrichment
9,ACACGG,0.442 relative enrichment
10,GATAAA,0.326 relative enrichment
11,CACCTG,0.535 relative enrichment
12,AATCGT,0.337 relative enrichment
13,TAAACA,0.701 relative enrichment
14,AATCGC,0.406 relative enrichment
15,CCATTA,0.286 relative enrichment
16,TAATGA,0.31 relative enrichment
17,ACACGA,0.377 relative enrichment
18,CTACAA,0.352 relative enrichment
19,ACTACA,0.297 relative enrichment
20,TACCTC,0.625 relative enrichment
21,GATCTT,0.497 relative enrichment
22,CTTACA,0.35 relative enrichment
23,ATCTTA,0.332 relative enrichment
24,CTCTTG,0.394 relative enrichment
25,CTCTTC,0.799 relative enrichment

row,Sequence,binding signal
1,AACTAT,0.324 relative enrichment
2,GCAACA,0.23 relative enrichment
3,TGCAAA,0.311 relative enrichment
4,CTTTGA,0.338 relative enrichment
5,ATCCAT,0.477 relative enrichment
6,TACTCC,0.566 relative enrichment
7,CTACAC,0.417 relative enrichment
8,TACGAA,0.468 relative enrichment
9,GAGTAA,0.439 relative enrichment
10,CATAAA,0.596 relative enrichment
11,TCTTCT,0.66 relative enrichment
12,ATTGCC,0.483 relative enrichment
13,AAATAA,0.891 relative enrichment
14,ATATGC,0.286 relative enrichment
15,ACCTTA,0.322 relative enrichment
16,CATCTC,0.642 relative enrichment
17,ATAAAA,0.231 relative enrichment
18,AACGTC,0.372 relative enrichment
19,TGGTAA,0.428 relative enrichment
20,TCACAA,0.332 relative enrichment
21,TCCTAT,0.313 relative enrichment
22,ACCCTT,0.488 relative enrichment
23,ATAAGA,0.307 relative enrichment
24,ACGACT,0.561 relative enrichment
25,CCTCAT,0.455 relative enrichment

row,Sequence,binding signal
1,AACGAA,0.281 relative enrichment
2,AAGCAG,0.486 relative enrichment
3,TCTAAC,0.304 relative enrichment
4,CCTGTG,0.491 relative enrichment
5,ATGTTA,0.428 relative enrichment
6,ATAAAC,1 relative enrichment
7,CTTCAT,0.554 relative enrichment
8,AGTTTA,0.403 relative enrichment
9,AGAATG,0.543 relative enrichment
10,ATTAAA,0.406 relative enrichment
11,ACTTGC,0.489 relative enrichment
12,GTCTTA,0.348 relative enrichment
13,AGGTTG,0.313 relative enrichment
14,CCACTG,0.649 relative enrichment
15,TTCTCT,0.453 relative enrichment
16,GTGTCA,0.372 relative enrichment
17,CCCTTG,0.444 relative enrichment
18,ACGATA,0.322 relative enrichment
19,CTTATC,0.378 relative enrichment
20,GCCATA,0.387 relative enrichment
21,TAAGCA,0.814 relative enrichment
22,TTCTTC,0.673 relative enrichment
23,ACTTGA,0.341 relative enrichment
24,GCTCAA,0.305 relative enrichment
25,AAATAT,0.435 relative enrichment

row,Sequence,binding signal
1,ATACGC,0.457 relative enrichment
2,ACAAGA,0.322 relative enrichment
3,CAATAA,0.513 relative enrichment
4,AGATTA,0.329 relative enrichment
5,CAACGC,0.322 relative enrichment
6,AAAACA,0.264 relative enrichment
7,CATCCT,0.605 relative enrichment
8,CGTCAT,0.583 relative enrichment
9,AATTAG,0.241 relative enrichment
10,ACCCAT,0.43 relative enrichment
11,TAGACA,0.44 relative enrichment
12,TACCCA,0.526 relative enrichment
13,TAAATA,0.726 relative enrichment
14,AGTACT,0.668 relative enrichment
15,ATCTCT,0.485 relative enrichment
16,AGCGTA,0.542 relative enrichment
17,GATCTA,0.537 relative enrichment
18,ACCACT,0.588 relative enrichment
19,TGACAA,0.337 relative enrichment
20,ATCTTC,0.665 relative enrichment
21,GGTTTA,0.395 relative enrichment
22,CTTCGT,0.674 relative enrichment
23,AAATGG,0.353 relative enrichment
24,ACCATG,0.559 relative enrichment
25,CATCGC,0.711 relative enrichment

row,Sequence,binding signal
1,GACTTA,0.52 relative enrichment
2,CAAGCA,0.489 relative enrichment
3,AATAAT,0.309 relative enrichment
4,CCCATT,0.378 relative enrichment
5,TTCTAC,0.528 relative enrichment
6,AATTCA,0.336 relative enrichment
7,AACGTT,0.324 relative enrichment
8,TCATCT,0.546 relative enrichment
9,ATAAGC,0.803 relative enrichment
10,CTCTTA,0.325 relative enrichment
11,TGAACA,0.291 relative enrichment
12,ACATGT,0.276 relative enrichment
13,CATCCA,0.528 relative enrichment
14,ACATCG,0.521 relative enrichment
15,AGTCAT,0.491 relative enrichment
16,CAGTAA,0.415 relative enrichment
17,GTAAAC,0.561 relative enrichment
18,CACTTC,0.726 relative enrichment
19,TCTGTG,0.32 relative enrichment
20,ATTTAC,0.56 relative enrichment
21,CATCCC,0.704 relative enrichment
22,ACTCGT,0.431 relative enrichment
23,ACTGCT,0.412 relative enrichment
24,ATCAAT,0.463 relative enrichment
25,TACACC,0.418 relative enrichment

row,Sequence,binding signal
1,ACAATA,0.351 relative enrichment
2,GAAAAA,0.304 relative enrichment
3,ATAGAA,0.4 relative enrichment
4,GAAATA,0.451 relative enrichment
5,TTTCCC,0.38 relative enrichment
6,CTATCA,0.419 relative enrichment
7,AACTCA,0.249 relative enrichment
8,AAACCC,0.354 relative enrichment
9,CACTTA,0.321 relative enrichment
10,AAATCC,0.354 relative enrichment
11,TATACA,0.505 relative enrichment
12,AAGCTC,0.44 relative enrichment
13,ATACTC,0.432 relative enrichment
14,TACGTC,0.674 relative enrichment
15,CAAATC,0.3 relative enrichment
16,AACTTC,0.432 relative enrichment
17,AAAATA,0.439 relative enrichment
18,AGTCTA,0.54 relative enrichment
19,AGGATA,0.311 relative enrichment
20,CAGACT,0.612 relative enrichment
21,AACAAT,0.374 relative enrichment
22,TTCACT,0.426 relative enrichment
23,ATGCTA,0.343 relative enrichment
24,CTCATT,0.311 relative enrichment
25,CAACCA,0.261 relative enrichment

row,Sequence,binding signal
1,ACTCTC,0.499 relative enrichment
2,ATTTGG,0.408 relative enrichment
3,CTGCAT,0.524 relative enrichment
4,AAAGTT,0.3 relative enrichment
5,ATGTTC,0.304 relative enrichment
6,TAGTCA,0.442 relative enrichment
7,ATAGTC,0.461 relative enrichment
8,TCAACT,0.324 relative enrichment
9,TTCCTA,0.364 relative enrichment
10,GTTCGT,0.328 relative enrichment
11,CTGTTA,0.238 relative enrichment
12,TAATAA,0.399 relative enrichment
13,AAAGTG,0.343 relative enrichment
14,ACAGAG,0.418 relative enrichment
15,TCAATC,0.416 relative enrichment
16,TCCAAA,0.348 relative enrichment
17,CATCGT,0.553 relative enrichment
18,CAAATA,0.707 relative enrichment
19,AGTACA,0.385 relative enrichment
20,TACTTC,0.678 relative enrichment
21,AATAAA,0.839 relative enrichment
22,CAAACA,0.57 relative enrichment

# Source: article PMC12135187, “A role for pH dynamics regulating transcription factor DNA-binding selectivity”
